# Rows were chosen to be rich in hits. Some 3.1% of all compounds tested hit in one or more screens of this group.
# IkB signaling – IkB pathway inhibition in ABC-DLBCL cells | ABC-DLBCL IkBa-CBG/CBR dual luciferase ratio, 4 h; response scale: scaled: untreated 0%, proteasome inhibitor 100% | Potency, µM (highest dose often 57.1 µM), inactives show top-dose IkBa stabilization activation | 110,000 tested, 0.04% active | AID 445; active means well fitted curve in the direction sought with a large enough effect in the signal ratio, not every such curve was filed as active; inconclusive means small, poorly fitted or top-dose-only effect, or a change in a side signal; the % refers to the signal ratio;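 further: the direction sought is a rising ratio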
#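 Curves were fitted separately to fusion (green), unfused (red) and ratio luminescence, then classed by r2, magnitude and activity. Cells: OCI-Ly3, 4 h compound plus doxycycline at 37C; 10 uM MG-132 defined full response.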
# p53ts 32C kill – p53ts cell cytotoxicity, permissive temperature | Potency, µM (series often up to 46.1 µM), inactives show at the top dose activity change, negative = cytotoxicity, most hits filed as cytotoxic | 130,000 tested, 0.93% active | H1299-p53A138V at 32C, ATP luminescence viability, 24 h;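 further: 0% = DMSO and -100% = full killing by reference compound; nearly all actives have a fitted effect of over 55% in size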
#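 ATP-content luminescence (ATPlite) read-out after 24 h compound exposure at 32C in H1299-p53A138V cells (600/well). Tested up to 46 uM. Normalized to DMSO (0%) and 100 uM tamoxifen (100% killing); Hill-fit AC50.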
# HEK293 cAMP cs – parental HEK293 cAMP activation (counter-screen); Potency, µM (series often up to 57.1 µM), inactives show top-dose activation, usual class: activators; 73,000 tested, 2.5% active; parental HEK293 CNG cAMP sensor, membrane potential fluorescence; further: % of control where 0% means no effect; nearly all actives have a fitted effect of over 55% in size
#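 Parental HEK 293 cells stably expressing a cAMP-gated CNG channel were loaded with membrane potential dye containing 100 uM RO 20-1724 for 60 min. Compound added for 30 min; depolarization read as fluorescence intensity at 590 nm.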
# p53ts 39C kill – cytotoxicity in p53ts cells at nonpermissive temperature. Potency, µM (highest dose often 46.1 µM), inactives show at the highest dose activity change, negative = cell killing, hits mostly cytotoxic. H1299-p53A138V viability at 39C, ATP luminescence, 24 h. 130,000 tested, 1.5% active; further: on the % scale 0 is the no-effect control and ±100 the full control effect; nearly all actives have a fitted effect of over 55% in size
# TSHR agonist – activates the human thyroid stimulating hormone receptor. Potency, µM (highest dose often 57.1 µM), without a hit: at the highest dose activation, hits mostly activators. 73,000 tested, 0.48% active. P16473. HEK293-CNG-TSHR cells (CNG channel as cAMP sensor), membrane potential dye, cAMP; active means well fitted activation curve with a large enough effect in the main read-out, with a control signal flat, not every such curve was filed as active; inconclusive means small, poorly fitted or top-dose-only effect, or a change in a side signal; inactive means no such curve, though single readings can be large or run the other way; % of control where 0% means no effect;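 further: the control signal comes from parental cells without the receptor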
# Target sequence (P16473 whole entry, looked up): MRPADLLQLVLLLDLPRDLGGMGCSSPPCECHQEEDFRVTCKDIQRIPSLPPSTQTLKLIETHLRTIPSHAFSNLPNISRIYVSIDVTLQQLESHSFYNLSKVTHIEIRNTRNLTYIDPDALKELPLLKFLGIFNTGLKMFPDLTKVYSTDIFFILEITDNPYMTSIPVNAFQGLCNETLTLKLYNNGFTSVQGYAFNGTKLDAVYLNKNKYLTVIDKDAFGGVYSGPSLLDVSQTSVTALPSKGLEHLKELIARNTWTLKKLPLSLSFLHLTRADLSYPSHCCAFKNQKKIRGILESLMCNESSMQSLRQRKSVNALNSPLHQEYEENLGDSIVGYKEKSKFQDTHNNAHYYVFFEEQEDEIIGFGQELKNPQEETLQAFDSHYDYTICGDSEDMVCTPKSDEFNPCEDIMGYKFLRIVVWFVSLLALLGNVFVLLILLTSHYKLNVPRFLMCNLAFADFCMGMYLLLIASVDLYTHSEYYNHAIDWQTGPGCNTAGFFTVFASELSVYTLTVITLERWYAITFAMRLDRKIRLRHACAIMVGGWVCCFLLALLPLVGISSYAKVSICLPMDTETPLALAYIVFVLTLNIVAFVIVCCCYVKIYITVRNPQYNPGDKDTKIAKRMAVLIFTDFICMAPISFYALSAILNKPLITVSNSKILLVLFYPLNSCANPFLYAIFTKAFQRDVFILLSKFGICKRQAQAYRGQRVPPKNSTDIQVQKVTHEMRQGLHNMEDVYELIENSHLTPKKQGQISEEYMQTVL
#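 cAMP rise detected as CNG-channel membrane depolarization by fluorescent dye (emission 590 nm), 30 min after compound, following 60 min dye loading containing 100 uM RO 20-1724 at room temperature. Cells: TSHR/CNG HEK 293, with parental CNG HEK 293 as control.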
# Imprint erasure – inducers of genomic imprint erasure in mouse ES cells; AID 1948; 110,000 tested, 0.02% active; mouse ES Peg3-LacZ reporter, beta-gal luminescence, 40 h; Potency, µM (series often up to 60.7 µM), for the others: at the highest dose activity change, positive = activation, hits mostly activators
#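 Readout: BetaGlo luminescence (5 min, room temp) for LacZ from the normally silent maternal Peg3 allele in female Peg3LacZ-Neo ES cells. Cells 300/well, 40 h, 37C, 5% CO2. Data normalized per plate to negative controls.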
# * hit, by the source's call; ? = inconclusive; / = not tested or not shown; [ ] = another dose, or the depositor's remark. Unless noted, the call rests on the fitted dose curve; in most records, active means well fitted curve in the direction sought with a large enough effect; inconclusive means small, poorly fitted or top-dose-only effect, or another doubt; inactive means no such curve, though single readings can be large; an effect the other way counts as inactive or inconclusive. Potency means the concentration at half of the fitted maximal effect.
SMILES,IkB signaling,p53ts 32C kill,HEK293 cAMP cs,p53ts 39C kill,TSHR agonist,Imprint erasure
CCCn1c(=O)c2ccccc2n2c(SCC(=O)NCc3cccs3)nnc12,-2%,-6%,20µM*,4%,?,-11%
Cc1cc(NC(=O)c2ccccc2NS(=O)(=O)c2c(C)c(C)cc(C)c2C)no1,2%,1%,32µM*,-12%,?,0%
C[C@@H](C(=O)O)[C@H]1C[C@]1(C)[C@H](NC(=O)OCc1ccccc1)c1ccccc1,/,-1%,?,6%,?,-9%
O=C(NCCc1cn2ccccc2n1)c1ccc(Br)o1,6%,10%,21%,18%,4%,-9%
CCOC(=O)c1cc(S(=O)(=O)Nc2ccc(Br)c(C)c2)[nH]n1,?,-9%,/,-15%,/,2%[10.9 µM]
CN(C)S(=O)(=O)c1ccc(C(=O)Nc2c(C(=O)Nc3ccc(F)cc3)oc3ccccc23)cc1,?,-10%,/,-9%,/,-11%[10.9 µM]
Cc1ccc(C)c(OCC(=O)Nc2ccc(S(=O)(=O)N3CCN(C)CC3)cc2)c1,/,10%,/,2%,/,/
COCC1C2CC[C@H]3C(OCc4ccc(F)cc4C(F)(F)F)OC[C@]4(C)[C@H]3C2=C(CN4C(=O)OC(C)(C)C)[C@H](C)C1COC (stereo partly drawn),/,6%,?,-12%,?,-18%
Cc1cc(NC(=O)c2ccc3c(c2)OCO3)no1,1%,10µM*,-9%,13µM*,-10%,-78%
Cc1ccc(-c2nc3n(n2)Cc2ccccc2-3)cc1,/,8.9µM*,/,6.3µM*,/,/
CCCCN(C)CCCNC(=O)C1CCN(c2nc3ccc(CC)cc3s2)CC1,?,13µM*,/,?,/,-9%[10.9 µM]
CCOC(=O)c1cc2sccc2n1CC(=O)N1CCCc2ccccc21,1%,-2%,?,-4%,?,/
CCCS(=O)(=O)N1CCN(C(=O)c2cccnc2)CC1,/,1%,-2%,-2%,1%,/
CCOC(=O)C1=C(C)OC(N)=C(C#N)C1c1ccsc1 (stereo not drawn),-1%,3%,20µM*,8%,?,-12%
O=C(Nc1ccc2c(c1)OCO2)C1CCCN(c2nc3ccccc3s2)C1 (stereo not drawn),?,20µM*,-4%,?,5%[11.4 µM],-73%
COc1ccc(-c2noc(-c3ccc(NC4CCCC4)c([N+](=O)[O-])c3)n2)cc1,6%,1%,/,-10%,/,9%[10.9 µM]
COc1cc(C(=O)Nc2cc(-c3nc4cc(C)ccc4o3)ccc2C)cc(OC)c1OC,?,13µM*,6%,?,6%,-15%
COC(=O)CC[C@@H](C)[C@H]1CC[C@H]2[C@H]3CC[C@H]4C[C@@H]5CC[C@@]4(C)C3(O5)[C@@H](Br)[C@@H](Br)[C@@]12C,0%[11.4 µM],10%[9.22 µM],5%[11.4 µM],17%[9.22 µM],-1%[11.4 µM],/
Cc1c(-c2ccccc2)c(=O)oc2c(CN3CCN(C)CC3)c(O)ccc12,-6%,0%,/,12%,/,-11%[10.9 µM]
Cc1ccc(NC(=O)c2ccc(NC(=O)N3CCSc4ncccc43)cc2)c(Cl)c1,1%,10µM*,/,?,/,-12%[10.9 µM]
CC(=O)c1nc2ccccc2n1S(=O)(=O)c1ccc(Cl)cc1,1%,6%,15%,6%,/,-20%
C#CCCCO/N=C1/C[C@@H](O)[C@@H](O)[C@@H]2[C@@H]3C(=O)N([C@@H](C)c4ccccc4)C(=O)[C@H]3CC[C@@H]12,/,-5%[9.22 µM],-2%[11.4 µM],-5%[9.22 µM],8%[11.4 µM],/
Cc1cccc(CNc2ccnc(-c3ccccc3CN(C)C)n2)c1,-1%[11.4 µM],-27%,5µM*,-30%,?,-14%
CCOC(=O)C1CCCN(C(=O)c2ccc3c(c2)N(Cc2ccccc2)C(=O)c2ccccc2S3(=O)=O)C1 (stereo not drawn),?,8%,/,-11%,/,-8%[10.9 µM]
S=C(Nc1ccc2c(c1)Cc1ccccc1-2)Nc1ccc2c(c1)Cc1ccccc1-2,0%[11.4 µM],6%[9.22 µM],-3%[11.4 µM],1%[9.22 µM],-5%[11.4 µM],-2%[10.9 µM]
SMILES,IkB signaling,p53ts 32C kill,HEK293 cAMP cs,p53ts 39C kill,TSHR agonist,Imprint erasure
Cc1ccc(Cl)cc1N(C)C(=O)c1cc2ccc3cccnc3c2[nH]1,?,19%,/,25µM*,/,17%[10.9 µM]
Cc1ccc2nc(COc3cccc(NC(=O)COc4ccccc4F)c3)cc(=O)n2c1,?,-8%,/,-15%,/,11%[10.9 µM]
COCCn1c(=S)[nH]c2cc(C(=O)N3CCc4ccccc43)ccc2c1=O,?,5%,16µM*,-5%,?,-10%
Nc1nonc1-c1nc2ccccc2n1Cc1ccccc1,6%,-8%,25µM*,0%,?,-26%
COc1ccc(OC)c(C(c2nnnn2Cc2ccccc2)N2CCN(C)CC2)c1 (stereo not drawn),0%,0%,?,-2%,?,-7%
Cc1oc2ncn(CC(C)C)c(=O)c2c1C(=O)NC(C)c1ccccc1 (stereo not drawn),?,1%,/,-7%,/,-6%[10.9 µM]
CCC(=O)Nc1ccc2oc(-c3cccc(C)c3)nc2c1,4%,13µM*,4%,?,-6%,-91%
O=C(CSc1nc(-c2ccccc2)no1)N1CCN(c2ccccc2F)CC1,?,-1%,/,-16%,/,24%[10.9 µM]
c1ccc(-n2cnc3cc(NCc4ccccn4)ccc32)cc1,3%,-22%,-10%,-19%,-12%,-9%
COc1ccc(-c2cc(C(=O)Oc3ccc(Br)cc3)c3ccccc3n2)cc1,2%,?,/,13µM*,/,-18%[10.9 µM]
Cc1cc(NC(=O)c2ccc3c(c2)OCCO3)no1,5%,1.6µM*,3%,2µM*,-5%,-88%
N=C1S/C(=C\c2ccc(-c3cccc(Cl)c3)o2)C(=O)N1c1nccs1,/,/,/,0%,/,/
COc1ccc(-n2nc(C(=O)Nc3cccc(C(F)(F)F)c3)c3c4ccccc4n(C)c3c2=O)cc1,0%,3%,/,21%,/,-2%[10.9 µM]
Cc1c(Cl)cccc1NC(=O)c1cc(-c2ccc(O)cc2)on1,?,13%,6%,-6%,15%,-17%
O=C(Cc1cc(=O)[nH]c(=O)[nH]1)N1CCC(Cc2ccccc2)CC1,1%,10µM*,4%,?,-18%,-15%
Cc1occc1-c1nc(-c2ccccn2)no1,6%,10µM*,0%,13µM*,4%,-92%
Cc1ccc(C)c2[nH]c(=O)c(CN(Cc3ccco3)C(=O)Nc3ccccc3)cc12,?,-5%,20µM*,-7%,?,-20%
Nc1ncnc2c1ncn2[C@@H]1O[C@H](C(=O)NC2CC2)[C@H](O)[C@H]1O,/,/,/,/,/,-5%
CCc1nn(CC(=O)NCCC(C)C)c(=O)c2cc3occc3n12,1%,-1%,/,9%,/,8%[10.9 µM]
COc1cc(C(=O)Nc2cccc(-c3nc4cc(C)ccc4o3)c2)cc(OC)c1OC,/,-25%,0%,-27%,-2%,/

# Assay outcomes: PubChem, National Center for Advancing Translational Sciences (NCATS)
